# An excerpt weighted towards active compounds, which were near 1.5% of everything screened.
# IDE act: human IDE activators in live cells, primary screen, fluorescence polarization, HEK cells, FAbeta-B substrate; activation, % at 5.96 µM; 340,000 compounds, 0.073% hits; Insulin-degrading enzyme (Homo sapiens), P14735; FAbeta-B cleavage; 0% vehicle, 100% cell-free pure enzyme wells; AID 493087, 2011;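 active = activation above the mean of all tested compounds plus 3 SD, set per screening campaign, cut at about 17% in these data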
# RTF Ca sens inh: cardiac RTF calcium sensitivity inhibitors, primary screen, biochemical, IANBD-TnC fluorescence, EC70 calcium | Troponin I, cardiac muscle (Homo sapiens) + Troponin T, cardiac muscle (Homo sapiens) + … | IANBD-labeled cardiac RTF, Ca2+ fluorescence | inhibition, % at 7.15 µM | 340,000 compounds, 0.12% hits;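 active = inhibition above the mean inhibition of all tested compounds plus 3 SD, cut at about 17% in these data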;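 note: assay run at fixed EC70 calcium of 1.6 mM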
# CRFBP-R2 agonist: agonists of CRF-BP/CRF-R2 complex, primary screen, cell-based, HEK293, calcium dye fluorescence, uHTS | CRF-binding protein / CRF receptor 2 complex (human) | calcium dye fluorescence (FLIPR); percent of saturating CRF peptide response | activation, % at 13.2 µM | 350,000 compounds, 0.46% hits | AID 588473, 2011;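 active = activation of at least 50%, plus an integration ratio under a set limit after plate pattern correction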;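 note: plate controls were neutral control wells without compound for no effect and CRF at EC100 for full effect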
# IDE cell inh: human IDE inhibitors in live cells, primary screen, fluorescence polarization, HEK cells, FAbetaB substrate | Insulin-degrading enzyme (Homo sapiens), P14735 | FAbetaB cleavage | inhibition, % at 5.59 µM | 320,000 compounds, 0.41% hits | AID 434962, 2010;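 active = percent inhibition above the average of all tested compounds plus 3 SD, set per screening campaign, cut at about 16% in these data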;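 note: IDE supplied by intact live HEK cells; FP after avidin binding of uncleaved biotin substrate so inhibition keeps polarization high; 0% = DMSO wells and 100% = 60 µM reference IDE inhibitor Ii1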
# cardiac RTF act: cardiac RTF calcium sensitivity activators, primary screen, biochemical, IANBD-TnC fluorescence, EC20 calcium | Troponin I, cardiac muscle (Homo sapiens) + Troponin T, cardiac muscle (Homo sapiens) + … | IANBD-labeled TnC RTF fluorescence at EC20 calcium; 0% EC20 calcium, 100% full calcium | activation, % at 7.2 µM | 340,000 compounds, 0.24% hits;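 active = activation above the mean over all tested compounds plus 3 SD, cut at about 30% in these data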;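 note: rise in fluorescence read as greater calcium sensitivity of cardiac thin filaments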
# CRFBP-R2 block: antagonists of CRF-BP/CRF-R2 complex, primary screen, cell-based, HEK293, calcium dye fluorescence, uHTS | CRF-induced calcium fluorescence | inhibition, % at 11.8 µM | 350,000 compounds, 0.59% hits | AID 588475, 2011;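 active = inhibition of the ligand-induced calcium signal above about 50% at the single tested concentration, limit read from the data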
# IDE cell inh cf: human IDE inhibitors in live cells, confirmation, fluorescence polarization, HEK cells, FAbetaB substrate | shares compounds with IDE cell inh | FAbetaB cleavage | inhibition, % at 5.59 µM | 1,200 compounds, 51% hits | AID 435028, 2010;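 active = mean inhibition across triplicate wells above the cutoff set by the earlier primary insulin-degrading enzyme screen, cut at about 16% in these data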;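 note: 0% = DMSO wells and 100% = 60 µM reference IDE inhibitor Ii1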
# HEK cytotox: cytotoxicity in HEK cells, cytotoxicity control for IDE inhibitor project, cell-based, luminescence. inhibition, % at 5.59 µM. 1,200 compounds, 28% hits. HEK293 cytotoxicity, ATP luminescence. shares compounds with IDE cell inh; in the data active = inhibition above about 22%;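 note: 0% = vehicle wells and 100% = reference cytotoxic drug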
# * hit, by the source's call; i = inactive; x = not tested or not shown.
SMILES,IDE act,RTF Ca sens inh,CRFBP-R2 agonist,IDE cell inh,cardiac RTF act,CRFBP-R2 block,IDE cell inh cf,HEK cytotox
Nc1ccccc1Oc1c(F)c(F)c(Oc2ccccc2N)c(F)c1F,6,-9,-3,-3,-4,67*,x,x
COc1ccc2[nH]c3c(N4CCC(O)(c5cccc(C(F)(F)F)c5)CC4)ncnc3c2c1,-5,-3,-3,23*,3,-11,6,65*
Cc1cccc(OCC(=O)Nc2ccc3c(c2)C(=O)NC3=O)c1,5,0,-1,0,-2,-3,x,x
Cc1cc(Cl)ccc1C(=O)C1CCCN(C(=O)c2cnsn2)C1 (stereo unspecified),0,0,5,7,0,-12,x,x
COC(=O)Cn1c(=NC(=O)c2ccc(OC)cc2)sc2cc(OC)ccc21,-5,9,1,8,1,-38,x,x
Cc1cc(C)c2c(=O)n(CC(=O)NCCCN3CCOCC3)sc2n1,-59,-7,2,22*,6,-2,20*,4
CCN(CC)C(=O)C1=C(C)N(CCC2=CCCCC2)C(=O)C(CC(=O)NCCCCc2ccccc2)C1 (stereo unspecified),x,x,0,x,x,17,x,x
COc1ccccc1N1C(=O)c2cccc3c(N(C)CCO)ccc(c23)C1=O,-33,-63,111*,45*,52*,-104,47*,10
Cn1c(SCC(=O)NCCc2ccc(S(N)(=O)=O)cc2)nc2ccccc2c1=O,-56,-2,-1,41*,-6,-3,9,8
COc1cc(/C=C2\SC(=N)N(c3ccc(F)cc3)C2=O)ccc1O,-14,-18,6,26*,1,-19,19*,20
COc1cc(/C=C2\SC(=N)N(c3ccc4c(c3)OCO4)C2=O)cc(OC)c1O,-58,-11,38,81*,5,-6,72*,11
COc1ccc(CNC(=O)CNC(=O)c2ccc(Br)o2)cc1OC,2,-4,0,1,-2,-6,x,x
Cc1ccc(S(=O)(=O)NN=Cc2ccco2)cc1,x,x,2,x,x,7,x,x
CCC(=O)Nc1ccc(NC(=O)c2oc3ccccc3c2C)cc1,-5,1,-1,17*,-9,98*,5,15
COc1cc(/C=C(\C#N)c2ccccn2)cc(OC)c1O,-166,-2,35,160*,3,-33,52*,17
COc1cc(/C=C2/C(=O)c3cccc([N+](=O)[O-])c3C2=O)c(Br)cc1O,3,-4,6,-10,-1,39,x,x
c1ccc(SCCc2ccncc2)cc1,0,1,2,0,-2,-2,x,x
CCc1cccc2cc3c(N)c(C(=O)Nc4ccc(S(=O)(=O)N5CCCC5)cc4)sc3nc12,-11,-61,63*,25*,22,-151,18*,31*
CS(=O)(=O)Oc1ccc2c(c1)O/C(=C\C=C\c1ccccc1)C2=O,-11,-12,1,33*,-2,-12,18*,16
Cc1nc(N/C(N)=N/S(=O)(=O)c2ccccc2)nc2ccccc12,3,-2,-1,-3,0,-4,x,x
CCOC1=C/C(=C/c2c(N)n3nc(CC(=O)N4CCCCC4)sc3nc2=O)C=CC1=O,-127,4,57*,21*,2,-68,26*,6

# High-throughput results as filed in PubChem BioAssay.
